The record followed here is PubChem BioAssay (EPA / NIEHS).

Assay [1] concerns IYD (gene 389434). As to the kind of experiment: CCTE_GLTED_hIYD: CCTE's human Iodotyrosine Deiodinase (xIYD) Inhibition Assay, Great Lakes Toxicology and Ecology Division (GLTED) Lab (AID 2284317).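 Further: cell-free human IYD enzyme made in baculovirus insect cells; iodide freed from monoiodotyrosine measured by cerium arsenite color change at 420 nm.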 In outline:
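In the IYD assay, iodide released from MIT by insect-cell-expressed human enzyme was quantified after 3 h via Sandell-Kolthoff rate at 420 nm, with plate-wise normalization to MNT and solvent controls.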

The nature of assay [2]: CCTE_Deisenroth_5AR_NBTE_donor: CCTE's 5alpha-reductase NanoBRET Target Engagement Assay […], Deisenroth Lab (AID 2284319; active means hit-call score of the fitted dose curve at least 0.9, where 1 is the maximum; inactive means score below 0.9). Particulars: actives raise or lower the signal. An outline of the steps: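 HEK293T cells were reverse transfected with an SRD5A2-NanoLuc vector for 20 h, exposed to test chemical (8 points, 10 nM - 29.9 uM) for 3 h, then testosterone tracer for 2 h more. Donor luminescence (460 nm) was read; bidirectional fit versus DMSO.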
Background: BRET reads energy transfer from a luciferase to a nearby fluorophore.

Assay [3] can be described thus: CCTE_Deisenroth_5AR_NBTE_acceptor: CCTE's 5alpha-reductase NanoBRET Target Engagement Assay - Autofluorescence Screen, Deisenroth Lab (AID 2284321; active means hit-call score of the fitted dose curve at least 0.9, where 1 is the maximum; inactive means score below 0.9;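 further: compound fluorescence in the acceptor channel under 460 nm excitation flags autofluorescence artifacts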). Conditions: actives raise or lower the signal. In outline:
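Autofluorescence check: ToxCast chemicals, nominal 100 uM, excitation 460 nm, n=3 runs. Acceptor fluorescence endpoint, bidirectional fit relative to DMSO. Parent assay in HEK293T, 5 h post-dose.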

Assay [4] is described as follows: VALA_TUBHUV_Agonist_CellCount: Viability Assessment in the VALA Sciences human Umbilical Vein Endothelial Tubule Formation (TUBHUV) Agonism Assay (AID 2284309). An outline of the steps:
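Viability endpoint by fluorescent imaging of fixed nuclear/CD31-stained HUVEC–HDF co-cultures. Readout is cell count, fitted upward against 0.1% DMSO. Compound exposure was 72 h in 10 ng/ml VEGF, after 3-day co-culture priming.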

Assay [5] in a line: VALA_TUBIPS_Antagonist_TubuleLength: VALA Sciences human iPS-derived Endothelial Tubule Formation (TUBIPS) Antagonist Assay (AID 2284313). An outline of the steps: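 Tubule length was quantified by high-content imaging of CD31- and nuclear-stained cells, with 0.1% DMSO as neutral and 100 uM suramin as inhibition control. Compounds were applied for 3 days, in 10 ng/ml VEGF, to cultures pre-grown 3 days.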

Assay [6] in a line: VALA_MIGHUV2_CellCount: Viability Assessment in the VALA Sciences human Umbilical Vein Endothelial Cell Migration (MIGHUV) Assay, Area of Scratch Wound after Recovery (AID 2284314). In outline:
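Viability read-out: Hoechst-stained nuclei counted by fluorescence imaging after a 24 h recovery period in fixed, scratched HUVEC plates. Compound was dosed within 30 min of scratching at six concentrations (triplicate); DMSO at 0.1 % served as baseline.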

Assay [7] is described as follows: VALA_MIGHUV2_Bcatenin: VALA Sciences human Umbilical Vein Endothelial Cell Migration (MIGHUV) Assay, Nuclear Translocation of beta-Catenin after Recovery (AID 2284315). An outline of the steps: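 Nuclear beta-catenin imaged by immunofluorescence with Hoechst counterstain in fixed HUVEC, 24 h after scratch wounding and chemical addition. Six-point concentration-response in triplicate; activity scored as signal increase over 0.1% DMSO vehicle.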

Assay [8] in a line: VALA_MIGHUV2_WoundArea: VALA Sciences human Umbilical Vein Endothelial Cell Migration (MIGHUV) Assay, Area of Scratch Wound after Recovery (AID 2284316). An outline of the steps:
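Wound-area endpoint read by fluorescence imaging of Hoechst-stained nuclei after a 24 h recovery period following scratch of HUVEC monolayers (9000 cells/well). Chemicals dosed within 30 min post-scratch, triplicate 6-point series, 0.1% DMSO vehicle; Cytochalasin D positive control.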

Assay [9] in a line: TAMU_PeakParms_SingleDonor1434_Asystole: Texas A&M University (TAMU) 1.5-hr Human Induced Pluripotent Stem Cell (iPSC)-derived Cardiomyocytes Calcium (Ca+2) Flux Assay for Cardiotoxicity: Asystole (quiescence of beating) (AID 2284328). In outline: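 Donor 1434 iPSC-cardiomyocytes exposed 90 min at 37C, 5% CO2, to 0.2, 1, 10 and 100 uM in 0.5% DMSO. Ca2+ dye fluorescence gave average peak frequency; POD is EC95, a 95% beat-rate drop versus controls.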

Assay [10] in a line: IUF_NPC2b_neuronal_migration_120hr: Leibniz Research Institute for Environmental Medicine (IUF) 120-hour Neural Progenitor Cell Migration Assay for Neuron Migration (NPC2b) (AID 2284300; active means hit-call score of the fitted dose curve at least 0.9, where 1 is the maximum; inactive means score below 0.9). An outline of the steps: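 hNPC spheres, PDL/laminin, DMEM:F12 3:1 + 1% N2, 37C/5% CO2; 7 concentrations + solvent control (DMSO ≤0.1%), 5 d exposure, half-feed day 3. Fix 120 h, TUBB3 ICC, HCI: mean neuron migration distance ÷ glia distance.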

Assay [11] in a line: IUF_NPC3_neuronal_differentiation_120hr: Leibniz Research Institute for Environmental Medicine (IUF) 120-hour Neuronal Differentiation Assay (NPC3) (AID 2284301; active means hit-call score of the fitted dose curve at least 0.9, where 1 is the maximum; inactive means score below 0.9). An outline of the steps:
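hNPC spheres, PDL/laminin, DMEM/F12 3:1 + 1% N2, 37C, 5% CO2; 7 concentrations + solvent control, 5 d exposure, half-change day 3. Fix 120 h; TUBB3/Hoechst ICC, CNN neuron calling; % neurons vs nuclei, DMSO-normalized.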

The nature of assay [12]: IUF_NPC4_neurite_length_120hr: Leibniz Research Institute for Environmental Medicine (IUF) 120-hour Neuronal Morphology Assay for Neurite Length (NPC4) (AID 2284302; active means hit-call score of the fitted dose curve at least 0.9, where 1 is the maximum; inactive means score below 0.9). An outline of the steps:
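hNPC spheres (0.3 mm, fetal brain GW 16-19) on PDL/laminin, DMEM:F12 3:1 + 1% N2, 37C 5% CO2; 7 concs + solvent control, day 0-5, half medium change d3; fix 120 h, TUBB3 ICC, mean neurite length um vs DMSO.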

Assay [13] in a line: IUF_NPC4_neurite_area_120hr: Leibniz Research Institute for Environmental Medicine (IUF) 120-hour Neuronal Morphology Assay for Neurite Area (NPC4) (AID 2284305). In outline:
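hNPC spheres on PDL/laminin, N2 medium, 37C/5% CO2; dosed day 0, half-medium refresh day 3; fixed 120 h; TUBB3/Hoechst ICC, high-content imaging; neurite area = mean pixels per neuron (nuclei excluded); DMSO baseline, max 0.1%.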

The nature of assay [14]: IUF_NPC2-5_cytotoxicity_72hr: Cytotoxicity Assessment at 72 hours in the Leibniz Research Institute for Environmental Medicine (IUF) Neural Progenitor Cell Migration and Differentiation Assay for Cytotoxicity (NPC2-5) (AID 2284306).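 Further: LDH release into supernatant measured by resorufin fluorescence marking membrane damage.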 An outline of the steps: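 hNPC spheres (0.3 mm), PDL/laminin, DMEM/F12 3:1 + 1% N2; cpd from d0, 7 concs + SC, DMSO max 0.1%; half-medium refresh d3. Readout: supernatant LDH via resorufin fluorescence (RFU), 72 h; gain-of-signal fit.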

Assay [15] in a line: IUF_NPC2-5_cytotoxicity_120hr: Cytotoxicity Assessment at 120 hours in the Leibniz Research Institute for Environmental Medicine (IUF) Neural Progenitor Cell Migration and Differentiation Assay (NPC2-5) (AID 2284307). In outline: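 hNPC spheres on PDL/laminin, N2 medium, 37C; 7 concs + solvent control, DMSO ≤0.1%; 5-day exposure, half medium changed day 3. LDH in supernatant at 120 h, resazurin→resorufin fluorescence, gain-of-signal.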

Assay [16] in a line: IUF_NPC2-5_cell_number_120hr: Cell Number Assessment at 120 hours in the Leibniz Research Institute for Environmental Medicine (IUF) Neural Progenitor Cell Migration and Differentiation Assay (NPC2-5) (AID 2284308; active means hit-call score of the fitted dose curve at least 0.9, where 1 is the maximum; inactive means score below 0.9;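 further: count of Hoechst-stained nuclei in migration zone around plated human neural progenitor spheres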). In outline:
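Hoechst-stained nuclei within the migration area were counted by automated high content imaging after 120 h. Single hNPC spheres differentiated on poly-D-lysine/laminin in DMEM/F12 (3:1) with 1% N2, compound present throughout, DMSO ≤0.1%.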

Assay [17] can be described thus: IUF_NPC2-5_viability_120hr: Viability Assessment at 120 hours in the Leibniz Research Institute for Environmental Medicine (IUF) Neural Progenitor Cell Migration and Differentiation Assay (NPC2-5) (AID 2284312; active means hit-call score of the fitted dose curve at least 0.9, where 1 is the maximum; inactive means score below 0.9). An outline of the steps:
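Human fetal neural progenitor spheres (0.3 mm) plated on poly-D-lysine/laminin in N2 differentiation medium, exposed 120 h with half-medium refresh at day 3. Viability by alamar blue resazurin fluorescence; 7 concentrations, DMSO max 0.1%.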

A short description of assay [18]: CCTE_Mundy_HCI_iCellGluta_NOG_NeuriteLength: CCTE's Neurite Outgrowth Assay in iCellGluta cells for Neurite Length, Mundy Lab (AID 2284318). An outline of the steps:
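Automated high-content imaging of betaIII-tubulin (Alexa Fluor-488) and Hoechst-stained cells gave neurite length, normalized to the DMSO baseline.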

Each structure is given as a SMILES string. Results filed as inconclusive are left out. Where a structure was tested more than once in an assay, its records may differ in their call. Activity calls are given as the source filed them. How the source made its calls, unless noted: active means hit-call score of the fitted dose curve at least 0.9, where 1 is the maximum; inconclusive means response in the unintended direction; inactive means score below 0.9.

Usually AC50 stands for the concentration giving half of the maximal activity seen. Take `CCN(Cc1cccc(S(=O)(=O)O)c1)c1ccc(C(=C2C=CC(=[N+](CC)Cc3cccc(S(=O)(=O)O)c3)C=C2)c2ccccc2S(=O)(=O)[O-])cc1`: the half-maximal activity concentration (AC50) in assay [1] was 100 µM (active); in [3], 21.7 µM (active). Moreover, the compound was called inactive in [2].
With `CCCCCCCCOC(=O)c1cc(O)c(O)c(O)c1`, the AC50 is 76.4 µM (active) in assay [4]; 79.9 µM (active) in assay [7]; 77 µM (active) in [1]; 74.7 µM (active) in assay [2]; 61.4 µM (active) in assay [3]. Moreover, the compound was classed as inactive in [5], in [6] and in assay [8].
On to `CCCCCCCCCCCC[N+](C)(C)C`, for which the result in assay [1] was inactive.
With `c1ccc2ccccc2c1`, the outcome in assay [9] was inactive.
For the compound `CC(C)(C)c1csc(-c2cc3cc(OCc4ccccc4CC(=O)O)ccc3o2)n1`, the AC50 in assay [1] is 68.7 µM (active).
As to `CN(C[C@@H](CC[N+]12CCC(C3CCCCC3)(CC1)CC2)c1ccc(Cl)c(Cl)c1)C(=O)c1cc(C(F)(F)F)cc(C(F)(F)F)c1`, the AC50 is 45.2 µM (active) in [1], 19.7 µM (active) in [2] and 16.1 µM (active) in assay [3].
With `O=c1c(-c2ccc(O)cc2)coc2cc(O)cc(O)c12`, the result in assay [1], in [2] and in [3] was inactive.
On to `CCN(CC)C(=O)c1cc(S(=O)(=O)Cc2ccccc2)c(N2CCC(c3ccccc3)CC2)cc1N(CC)CCN(C)C`, for which, in assay [2], the AC50 is 10 µM (active). For the same compound, the outcome in assay [2] and in [3] was inactive.
With `CO[C@H]1/C=C/O[C@@]2(C)Oc3c(C)c(O)c4c(O)c(c(/C=N/N5CCN(C)CC5)c(O)c4c3C2=O)NC(=O)/C(C)=C\C=C\[C@H](C)[C@H](O)[C@@H](C)[C@@H](O)[C@@H](C)[C@H](OC(C)=O)[C@@H]1C`, in assay [2], the AC50 was 50 µM (active). Further, the outcome in [3] was inactive.
For `O=C1O[C@H]([C@@H](O)CO)C(O)=C1O`, the compound was classed as inactive in assay [10], in assay [11], in assay [12], in assay [13], in assay [14] and in [15]. In addition, the compound was called inactive in assay [16], in assay [17] and in [18].
Turning to `CCOC(=O)O[C@H](C)OC(=O)c1ccc2c(c1)cc(C(=O)NC1CCN(C(C)C)CC1)n2Cc1cc(-c2ccc(Cl)s2)on1`, the AC50 in assay [1] is 56.4 µM (active).
In the case of `Cc1oc2c(NC(=O)c3c(Cl)cccc3Cl)cccc2c1C(C)(C)O`, in assay [1], the compound was classed as inactive.
